Experimental data: PubChem BioAssay (EPA / NIEHS)
Results filed as inconclusive are left out. Active and inactive are the calls of the source. The calls were made as follows, unless noted: active = hit-call score of the fitted dose curve at least 0.9, where 1 is the maximum; inactive = score below 0.9.

Key:
[1] = ATG_TAL_CIS: Attagene CIS-FACTORIAL HepG2 Assay for human TAL Basal Promoter (AID 2282966); details: HepG2 Attagene cis-factorial TAL promoter reporter; actives raise or lower the signal;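 also: background control endpoint measuring basal TAL promoter reporter mRNA not a specific factor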
Procedure, shortened: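 Fluorescence of labelled reporter cDNA fragments, resolved by capillary electrophoresis, gave the readout. Human HepG2 liver cells carried transiently transfected cis-element reporter units and were treated for 24 hours; activity was fitted bidirectionally against DMSO.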

[2] = ATG_TGFb_CIS: Attagene CIS-FACTORIAL HepG2 Assay for human Transforming Growth Factor (TGF) (AID 2282967); details: HepG2 Attagene CIS TGFb reporter, mRNA transcription; actives raise or lower the signal
Procedure, shortened: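 After a 24-hour incubation with compound, transfected HepG2 cells were lysed for RNA; reporter cDNA was amplified, fluorescently end-labeled and separated by CE. DMSO served as baseline for bidirectional fits.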

[3] = ATG_VDRE_CIS: Attagene CIS-FACTORIAL HepG2 Assay for human Vitamin D Receptor Element (VDRE) (AID 2282968); details: HepG2 VDRE cis-reporter transcription, actives raise or lower the signal
Procedure, shortened: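 HepG2 cells transiently transfected with cis-element reporter units, dosed 24 h; reporter mRNA measured by RT-PCR, 6-FAM labeling, HpaI digestion and capillary electrophoresis. Activity fitted bidirectionally against DMSO baseline.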

[4] = molecular target: Nuclear receptor subfamily 1 group I member 3 (Homo sapiens) (UniProt Q14994); assay: ATG_CAR_TRANS: Attagene TRANS-FACTORIAL HepG2 Assay for human Constitutive Androstane Receptor (CAR) (AID 2282969; active = hit-call score of the fitted dose curve at least 0.9, where 1 is the maximum;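 also: activators raise reporter mRNA above DMSO so AC50 marks induction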); details: HepG2 Attagene TRANS-FACTORIAL CAR reporter
Chain of Nuclear receptor subfamily 1 group I member 3 (Homo sapiens) (Q14994 whole entry, looked up, the tested form may be a part): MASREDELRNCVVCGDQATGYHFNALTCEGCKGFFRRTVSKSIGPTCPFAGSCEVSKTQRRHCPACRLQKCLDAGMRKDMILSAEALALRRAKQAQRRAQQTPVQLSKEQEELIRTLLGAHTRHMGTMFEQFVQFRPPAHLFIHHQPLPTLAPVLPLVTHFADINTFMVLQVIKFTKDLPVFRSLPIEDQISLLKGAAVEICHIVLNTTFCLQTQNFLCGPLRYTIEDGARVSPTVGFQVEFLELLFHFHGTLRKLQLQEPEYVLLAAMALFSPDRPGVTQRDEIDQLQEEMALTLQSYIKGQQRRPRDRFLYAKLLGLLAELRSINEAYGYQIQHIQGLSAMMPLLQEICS
Procedure, shortened: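 HepG2 cells transiently transfected with multiplexed GAL4-UAS reporter units expressing chimeric NR-Gal4 proteins; compound exposure 24 h. Reporter mRNA measured by RT-PCR, 6-FAM labelling, HpaI digestion and capillary electrophoresis; gain-of-signal fitted against DMSO baseline.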

[5] = molecular target: Estrogen receptor (Homo sapiens) (UniProt P03372); assay: ATG_ERa_TRANS: Attagene TRANS-FACTORIAL HepG2 Assay for human Estrogen Receptor alpha (ERa) (AID 2282970; active = hit-call score of the fitted dose curve at least 0.9, where 1 is the maximum); details: HepG2 Attagene TRANS ERa GAL4 reporter, mRNA
Chain of Estrogen receptor (Homo sapiens) (P03372 whole entry, looked up, the tested form may be a part): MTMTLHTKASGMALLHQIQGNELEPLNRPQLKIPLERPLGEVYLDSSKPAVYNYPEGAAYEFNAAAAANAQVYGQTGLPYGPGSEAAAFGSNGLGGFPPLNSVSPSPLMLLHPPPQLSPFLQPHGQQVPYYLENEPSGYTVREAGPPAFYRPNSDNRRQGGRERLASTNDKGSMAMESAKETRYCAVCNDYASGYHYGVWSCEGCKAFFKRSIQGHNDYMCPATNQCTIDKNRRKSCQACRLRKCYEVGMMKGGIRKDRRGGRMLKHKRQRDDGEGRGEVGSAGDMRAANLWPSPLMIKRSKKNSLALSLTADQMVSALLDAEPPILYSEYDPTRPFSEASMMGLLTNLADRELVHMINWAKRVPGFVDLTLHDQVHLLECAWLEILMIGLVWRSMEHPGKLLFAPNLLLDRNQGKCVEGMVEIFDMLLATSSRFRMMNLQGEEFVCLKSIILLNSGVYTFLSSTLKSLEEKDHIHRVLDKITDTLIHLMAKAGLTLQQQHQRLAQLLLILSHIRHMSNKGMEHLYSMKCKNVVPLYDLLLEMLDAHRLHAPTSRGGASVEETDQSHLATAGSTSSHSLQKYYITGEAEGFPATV
Procedure, shortened: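 Human liver HepG2, transient transfection of multiple GAL4-UAS reporter units; TRANS format (exogenous NR-Gal4 chimera). 24 h dosing. Readout: reporter mRNA, RT-PCR, 6-FAM primer extension, HpaI digest, capillary electrophoresis. Positive direction vs DMSO.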

[6] = molecular target: X-box-binding protein 1 (Homo sapiens) (UniProt P17861); assay: ATG_Xbp1_CIS: Attagene CIS-FACTORIAL HepG2 Assay for human X-box Binding Protein 1 (XBP1) (AID 2282972); details: HepG2 XBP1 cis-element reporter, Attagene multiplex; actives raise or lower the signal
Chain of X-box-binding protein 1 (Homo sapiens) (P17861 whole entry, looked up): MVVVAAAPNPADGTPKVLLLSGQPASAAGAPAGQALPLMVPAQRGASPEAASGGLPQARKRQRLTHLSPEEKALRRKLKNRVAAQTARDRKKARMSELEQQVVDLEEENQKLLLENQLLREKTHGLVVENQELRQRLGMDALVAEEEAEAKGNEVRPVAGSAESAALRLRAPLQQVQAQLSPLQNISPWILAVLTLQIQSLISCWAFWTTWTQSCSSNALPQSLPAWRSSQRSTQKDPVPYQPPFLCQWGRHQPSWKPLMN
Procedure, shortened: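 HepG2, transient MRTU transfection (cis-promoter driven), 24 h compound exposure. Total RNA → oligo(dT) RT → PCR → 6-FAM labeling → HpaI cut → CE. Bidirectional fit vs DMSO.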

[7] = molecular target: Hepatocyte nuclear factor 4-alpha (Homo sapiens) (UniProt P41235); assay: ATG_HNF4a_TRANS: Attagene TRANS-FACTORIAL HepG2 Assay for human Hepatocyte Nuclear Factor 4 alpha (HNF4a) (AID 2282982; active = hit-call score of the fitted dose curve at least 0.9, where 1 is the maximum); details: HepG2 HNF4a transactivation reporter, mRNA readout
Chain of Hepatocyte nuclear factor 4-alpha (Homo sapiens) (P41235 whole entry, looked up, the tested form may be a part): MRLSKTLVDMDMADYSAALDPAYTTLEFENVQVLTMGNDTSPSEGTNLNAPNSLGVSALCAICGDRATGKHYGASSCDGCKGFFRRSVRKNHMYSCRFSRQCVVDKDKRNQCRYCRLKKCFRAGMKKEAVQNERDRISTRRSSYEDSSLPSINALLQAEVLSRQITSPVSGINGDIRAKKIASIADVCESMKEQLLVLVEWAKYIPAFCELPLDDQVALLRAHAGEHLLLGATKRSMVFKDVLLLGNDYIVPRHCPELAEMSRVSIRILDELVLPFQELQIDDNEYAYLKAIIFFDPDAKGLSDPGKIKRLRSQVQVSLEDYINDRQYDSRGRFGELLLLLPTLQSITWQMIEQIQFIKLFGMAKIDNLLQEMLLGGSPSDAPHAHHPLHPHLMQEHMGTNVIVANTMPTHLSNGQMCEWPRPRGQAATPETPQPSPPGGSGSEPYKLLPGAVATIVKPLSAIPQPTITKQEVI
Procedure, shortened: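 HepG2 cells transiently transfected with multiplexed GAL4-UAS reporter units responsive to chimeric NR-GAL4 proteins; compound exposure 24 h. Reporter mRNA quantified by RT-PCR, 6-FAM labelling, HpaI digestion and capillary electrophoresis; gain of signal versus DMSO baseline.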

[8] = ATG_M_06_TRANS: Attagene TRANS-FACTORIAL HepG2 Assay for M06 Transcription Factor (Internal Marker) (AID 2282983; active = hit-call score of the fitted dose curve at least 0.9, where 1 is the maximum;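 also: reporter transcript level by RT-PCR then capillary electrophoresis fluorescence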); details: HepG2 Attagene TRANS M06 internal marker reporter
Procedure, shortened: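 Transfect HepG2 with MRTUs → dose compounds 24 h → isolate RNA, oligo(dT) RT → PCR with reporter primers → 6-FAM primer extension → HpaI digest → CE fragment analysis. Positive direction vs DMSO.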

[9] = molecular target: Transcriptional activator Myb (Homo sapiens) (UniProt P10242); assay: ATG_Myb_CIS: Attagene CIS-FACTORIAL HepG2 Assay for human Myeloblastosis (Myb) Proto-Oncogene Transcription Factor (AID 2282986); details: HepG2 Attagene CIS-FACTORIAL Myb reporter transcription; actives raise or lower the signal
Chain of Transcriptional activator Myb (Homo sapiens) (P10242 whole entry, looked up): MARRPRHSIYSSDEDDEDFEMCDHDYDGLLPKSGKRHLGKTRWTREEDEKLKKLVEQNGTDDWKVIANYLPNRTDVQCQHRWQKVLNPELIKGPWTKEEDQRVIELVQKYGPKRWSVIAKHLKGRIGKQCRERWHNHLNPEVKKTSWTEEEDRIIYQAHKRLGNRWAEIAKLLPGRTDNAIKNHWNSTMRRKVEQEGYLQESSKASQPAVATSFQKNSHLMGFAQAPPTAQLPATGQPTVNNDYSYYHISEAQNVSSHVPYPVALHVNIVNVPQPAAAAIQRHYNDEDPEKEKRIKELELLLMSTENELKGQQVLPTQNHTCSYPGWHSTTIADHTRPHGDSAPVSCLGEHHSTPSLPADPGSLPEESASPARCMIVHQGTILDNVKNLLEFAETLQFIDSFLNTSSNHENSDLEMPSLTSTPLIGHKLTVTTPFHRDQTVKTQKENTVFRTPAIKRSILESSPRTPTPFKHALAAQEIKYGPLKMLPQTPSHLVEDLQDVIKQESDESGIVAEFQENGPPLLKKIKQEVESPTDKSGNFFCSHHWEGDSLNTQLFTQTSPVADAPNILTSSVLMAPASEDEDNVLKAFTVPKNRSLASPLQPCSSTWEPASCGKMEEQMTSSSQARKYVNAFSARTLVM
Procedure, shortened: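 In this HepG2 transient-transfection format, cis-regulated reporter mRNA is quantified 24 h post-dosing by RT-PCR with capillary electrophoresis, fitted bidirectionally to DMSO baseline.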

[10] = molecular target: Nuclear respiratory factor 1 (Homo sapiens) (UniProt Q16656); assay: ATG_NRF1_CIS: Attagene CIS-FACTORIAL HepG2 Assay for human Nuclear Respiratory Factor 1 (NRF1) Orphan Gene (AID 2282987); details: HepG2 NRF1 cis-element reporter, Attagene multiplex; actives raise or lower the signal
Chain of Nuclear respiratory factor 1 (Homo sapiens) (Q16656 whole entry, looked up): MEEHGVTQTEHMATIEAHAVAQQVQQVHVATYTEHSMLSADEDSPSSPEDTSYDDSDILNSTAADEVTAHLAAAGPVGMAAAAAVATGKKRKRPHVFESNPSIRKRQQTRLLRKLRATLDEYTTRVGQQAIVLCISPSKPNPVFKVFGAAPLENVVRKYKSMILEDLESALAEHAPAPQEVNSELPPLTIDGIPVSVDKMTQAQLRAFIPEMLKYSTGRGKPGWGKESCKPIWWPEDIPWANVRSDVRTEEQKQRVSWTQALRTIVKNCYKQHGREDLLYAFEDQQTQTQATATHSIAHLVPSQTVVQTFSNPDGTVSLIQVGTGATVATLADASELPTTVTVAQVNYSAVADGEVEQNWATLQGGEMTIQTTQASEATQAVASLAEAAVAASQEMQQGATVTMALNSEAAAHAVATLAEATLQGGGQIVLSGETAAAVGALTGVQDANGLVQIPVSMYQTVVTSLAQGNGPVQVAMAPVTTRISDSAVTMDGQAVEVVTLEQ
Procedure, shortened: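 Using DMSO as baseline, gain- or loss-of-signal was fitted for reporter mRNA levels in HepG2 cells transiently transfected with cis-regulated reporter units. Samples were taken 24 h after dosing and read by RT-PCR with capillary electrophoresis.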

[11] = ATG_M_19_TRANS: Attagene TRANS-FACTORIAL HepG2 Assay for M19 Transcription Factor (Internal Marker) (AID 2282974; active = hit-call score of the fitted dose curve at least 0.9, where 1 is the maximum); details: HepG2 Attagene TRANS-FACTORIAL M19 internal marker reporter
Procedure, shortened: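 Using RT-PCR and capillary electrophoresis, reporter mRNA from transiently transfected human HepG2 cells was quantified following 24 h exposure; activity was fitted in the positive direction against DMSO.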

[12] = ATG_GAL4_TRANS: Attagene TRANS-FACTORIAL HepG2 Assay for GAL4 (Internal Marker) (AID 2282976; active = hit-call score of the fitted dose curve at least 0.9, where 1 is the maximum); details: HepG2 Attagene TRANS GAL4 internal marker reporter
Procedure, shortened: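 First, HepG2 cells were transfected with reporter units under GAL4-UAS control. Next, they were treated with chemical for 24 h. Finally, RNA was reverse-transcribed, PCR-amplified, FAM-labelled and resolved by capillary electrophoresis, with induction scored against DMSO.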

[13] = molecular target: Bile acid receptor (Homo sapiens) (UniProt Q96RI1); assay: ATG_FXR_TRANS: Attagene TRANS-FACTORIAL HepG2 Assay for Farnesoid X Receptor (FXR) (AID 2282979; active = hit-call score of the fitted dose curve at least 0.9, where 1 is the maximum;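 also: hits raise reporter mRNA above DMSO so AC50 marks FXR activation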); details: HepG2 Attagene TRANS FXR-GAL4 reporter transcription
Chain of Bile acid receptor (Homo sapiens) (Q96RI1 whole entry, looked up, the tested form may be a part): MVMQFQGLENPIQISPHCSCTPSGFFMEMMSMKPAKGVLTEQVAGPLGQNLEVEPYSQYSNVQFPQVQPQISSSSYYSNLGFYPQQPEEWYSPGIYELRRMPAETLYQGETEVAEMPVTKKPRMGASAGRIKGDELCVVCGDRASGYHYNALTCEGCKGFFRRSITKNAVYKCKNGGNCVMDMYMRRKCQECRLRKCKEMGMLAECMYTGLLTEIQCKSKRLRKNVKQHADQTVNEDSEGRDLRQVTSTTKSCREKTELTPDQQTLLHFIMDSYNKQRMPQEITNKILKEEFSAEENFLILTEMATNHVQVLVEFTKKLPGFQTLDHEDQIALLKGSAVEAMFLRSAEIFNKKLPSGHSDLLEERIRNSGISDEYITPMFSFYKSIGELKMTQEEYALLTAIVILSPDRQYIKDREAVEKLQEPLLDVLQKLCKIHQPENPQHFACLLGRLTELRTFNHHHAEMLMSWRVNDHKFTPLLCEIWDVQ
Procedure, shortened: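 Transient transfection of HepG2 with multiplexed GAL4-UAS reporter units; exogenous FXR-GAL4 chimera. Dose 24 h → TriZol RNA → oligo(dT) RT → PCR, 6-FAM primer extension, HpaI cut → CE. Gain vs DMSO.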

[14] = ATG_M_32_TRANS: Attagene TRANS-FACTORIAL HepG2 Assay for M32 Transcription Factor (Internal Marker) (AID 2282984; active = hit-call score of the fitted dose curve at least 0.9, where 1 is the maximum;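 also: transcript level of a background control reporter unit measured by RT-PCR and capillary electrophoresis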); details: HepG2 Attagene TRANS M32 internal marker reporter
Procedure, shortened: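 HepG2 cells transiently transfected with multiple GAL4-UAS reporter transcription units, dosed for 24 hours; reporter mRNA quantified by RT-PCR, 6-FAM primer extension, HpaI digestion and capillary electrophoresis. Gain-of-signal fitted versus DMSO baseline; internal background-control marker.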

[15] = molecular target: Estrogen-related receptor gamma (Homo sapiens) (UniProt P62508); assay: ATG_ERRg_TRANS: Attagene TRANS-FACTORIAL HepG2 Assay for human Estrogen-Related Receptor gamma (ERRg) (AID 2282977; active = hit-call score of the fitted dose curve at least 0.9, where 1 is the maximum;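 also: hits increase reporter signal over DMSO so potencies reflect activators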); details: HepG2 Attagene TRANS reporter, ERRg transactivation
Procedure, shortened: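 HepG2 cells transiently transfected with multiplexed GAL4-UAS reporter units and chimeric NR-Gal4 constructs were exposed to test chemicals for 24 h. Reporter mRNA was measured by RT-PCR, 6-FAM primer extension, HpaI digestion and capillary electrophoresis; gain-of-signal versus DMSO.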

[16] = molecular target: Oxysterols receptor LXR-alpha (Homo sapiens) (UniProt Q13133); assay: ATG_LXRa_TRANS: Attagene TRANS-FACTORIAL HepG2 Assay for human Liver X Receptor alpha (LXRa) (AID 2282980; active = hit-call score of the fitted dose curve at least 0.9, where 1 is the maximum); details: HepG2 Attagene TRANS reporter, LXRa transactivation
Chain of Oxysterols receptor LXR-alpha (Homo sapiens) (Q13133 whole entry, looked up, the tested form may be a part): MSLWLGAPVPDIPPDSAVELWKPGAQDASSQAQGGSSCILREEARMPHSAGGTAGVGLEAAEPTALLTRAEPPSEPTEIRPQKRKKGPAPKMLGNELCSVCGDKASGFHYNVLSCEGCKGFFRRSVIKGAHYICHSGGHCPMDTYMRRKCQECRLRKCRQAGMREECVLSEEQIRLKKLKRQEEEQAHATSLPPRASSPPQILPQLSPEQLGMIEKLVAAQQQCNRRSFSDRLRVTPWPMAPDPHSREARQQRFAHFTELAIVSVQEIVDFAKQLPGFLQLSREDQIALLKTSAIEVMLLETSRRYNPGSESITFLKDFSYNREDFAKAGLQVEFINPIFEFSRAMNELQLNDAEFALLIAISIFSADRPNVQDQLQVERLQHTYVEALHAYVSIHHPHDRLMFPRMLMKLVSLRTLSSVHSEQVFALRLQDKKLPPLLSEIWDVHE
Procedure, shortened: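 Transfect HepG2 with GAL4-UAS multiplex reporter constructs (TRANS format, chimeric receptor-GAL4); treat 24 h; extract RNA, reverse-transcribe, PCR-amplify, FAM-label, HpaI-digest; resolve fragments by capillary electrophoresis. Upward response vs DMSO.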

[17] = molecular target: Oxysterols receptor LXR-beta (Homo sapiens) (UniProt P55055); assay: ATG_LXRb_TRANS: Attagene TRANS-FACTORIAL HepG2 Assay for human Liver X Receptor beta (LXRb) (AID 2282981; active = hit-call score of the fitted dose curve at least 0.9, where 1 is the maximum); details: HepG2 Attagene TRANS GAL4-LXRb reporter, mRNA
Chain of Oxysterols receptor LXR-beta (Homo sapiens) (P55055 whole entry, looked up, the tested form may be a part): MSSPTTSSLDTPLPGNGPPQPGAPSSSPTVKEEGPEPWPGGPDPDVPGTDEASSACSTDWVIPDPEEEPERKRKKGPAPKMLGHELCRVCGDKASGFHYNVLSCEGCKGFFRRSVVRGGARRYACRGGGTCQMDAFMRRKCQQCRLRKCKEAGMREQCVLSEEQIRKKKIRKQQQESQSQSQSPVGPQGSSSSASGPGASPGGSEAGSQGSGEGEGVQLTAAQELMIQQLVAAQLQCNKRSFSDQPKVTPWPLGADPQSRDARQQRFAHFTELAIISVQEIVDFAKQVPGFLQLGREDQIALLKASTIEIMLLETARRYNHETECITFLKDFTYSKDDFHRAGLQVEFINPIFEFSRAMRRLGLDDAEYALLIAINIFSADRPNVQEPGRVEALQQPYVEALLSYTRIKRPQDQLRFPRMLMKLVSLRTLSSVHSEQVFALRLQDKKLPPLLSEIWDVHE
Procedure, shortened: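 HepG2 cells transiently transfected with multiple reporter transcription units carrying chimeric NR-Gal4 proteins acting on GAL4-UAS reporters; compound exposure 24 h. Reporter mRNA quantified by RT-PCR, 6-FAM labelling, HpaI digestion and capillary electrophoresis; gain of signal versus DMSO.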

[18] = molecular target: Nuclear receptor subfamily 4 group A member 2 (Homo sapiens) (UniProt P43354); assay: ATG_NURR1_TRANS: Attagene TRANS-FACTORIAL HepG2 Assay for human Nuclear Receptor Related Protein 1 (NURR1) (AID 2282985; active = hit-call score of the fitted dose curve at least 0.9, where 1 is the maximum); details: HepG2 Attagene TRANS reporter, mRNA readout
Chain of Nuclear receptor subfamily 4 group A member 2 (Homo sapiens) (P43354 whole entry, looked up, the tested form may be a part): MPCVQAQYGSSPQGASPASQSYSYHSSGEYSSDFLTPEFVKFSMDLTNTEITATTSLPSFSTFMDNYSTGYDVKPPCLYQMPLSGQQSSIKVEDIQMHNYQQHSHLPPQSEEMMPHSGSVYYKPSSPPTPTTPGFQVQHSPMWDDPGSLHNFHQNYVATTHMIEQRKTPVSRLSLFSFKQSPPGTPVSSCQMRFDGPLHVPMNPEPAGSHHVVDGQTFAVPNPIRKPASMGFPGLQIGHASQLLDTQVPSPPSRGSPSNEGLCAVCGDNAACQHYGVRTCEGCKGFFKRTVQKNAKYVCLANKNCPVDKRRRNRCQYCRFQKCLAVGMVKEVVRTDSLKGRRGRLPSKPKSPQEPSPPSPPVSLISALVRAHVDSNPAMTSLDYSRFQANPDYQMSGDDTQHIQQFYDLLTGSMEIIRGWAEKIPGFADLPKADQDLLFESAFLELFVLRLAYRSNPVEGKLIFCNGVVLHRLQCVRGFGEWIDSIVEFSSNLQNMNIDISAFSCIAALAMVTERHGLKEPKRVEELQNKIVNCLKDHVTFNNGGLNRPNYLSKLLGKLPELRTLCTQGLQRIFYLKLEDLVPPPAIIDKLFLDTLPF
Procedure, shortened: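 HepG2 cells transiently transfected with GAL4-UAS reporter units and chimeric NR-Gal4 constructs; chemical exposure 24 h. Reporter mRNA quantified by RT-PCR, fluorescent labelling and capillary electrophoresis; gain of signal fitted relative to DMSO baseline.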

Compound	outcome [1]	outcome [2]	outcome [3]	outcome [4]	outcome [5]	outcome [6]	outcome [7]	outcome [8]	outcome [9]	outcome [10]	outcome [11]	outcome [12]	outcome [13]	outcome [14]	outcome [15]	outcome [16]	outcome [17]	outcome [18]	AC50 [5]	AC50 [3]
CCCCCCCCCCCCCCCCO	inactive	inactive	inactive	inactive	inactive	inactive	inactive	inactive	inactive	inactive										
O=C(Oc1ccccc1)c1cccc(C(=O)Oc2ccccc2)c1	inactive	inactive	inactive			inactive		inactive	inactive	inactive	inactive	inactive	inactive	inactive						
O=[Si]=O	inactive	inactive	inactive		inactive	inactive	inactive	inactive	inactive	inactive	inactive	inactive		inactive	inactive	inactive	inactive	inactive		
CC(=O)CC(c1ccccc1)c1c(O)c2ccccc2oc1=O (stereo unspecified)	inactive	inactive	inactive			inactive		inactive	inactive	inactive	inactive	inactive		inactive		inactive	inactive			
CC1(C)C(=O)NC(=O)N1CO	inactive	inactive	inactive			inactive	inactive		inactive	inactive	inactive	inactive							123 µM (active)	
CS(=O)(=O)c1ccc([C@@H](C[C@H]2CCC(=O)C2)C(=O)Nc2cnccn2)cc1Cl	inactive	inactive	inactive		inactive	inactive	inactive	inactive	inactive	inactive	inactive			inactive		inactive	inactive			
O=C(O)c1[nH]n(-c2ccc(S(=O)(=O)O)cc2)c(=O)c1N=Nc1ccc(S(=O)(=O)O)cc1	inactive	inactive	inactive		inactive	inactive		inactive	inactive	inactive		inactive								
CC(C)COC(=O)CCCCC(=O)OCC(C)C	inactive	inactive	inactive			inactive	inactive		inactive	inactive	inactive		inactive	inactive			inactive			
CN(C)C(=O)NC1(c2ccccc2)CCN(CC[C@@]2(c3ccc(F)c(F)c3)CN(C(=O)c3ccccc3)CCO2)CC1	inactive	inactive				inactive			inactive	inactive	inactive		inactive							4.16 µM (active)
Cn1cnc2c1c(=O)[nH]c(=O)n2C	inactive	inactive	inactive			inactive		inactive	inactive	inactive		inactive	inactive			inactive				
CCCCCCCC(=O)OC	inactive	inactive	inactive		inactive	inactive		inactive	inactive	inactive	inactive			inactive			inactive			
